# Laboratory results taken from PubChem BioAssay AID623868 (Vanderbilt High Throughput Screening Facility, 2012).
# Screen size: about 2,100 compounds; about 760 (36%) were called active.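 How the source made its calls: active means thallium-flux fluorescence traces judged by eye to show enhanced or reduced glutamate response, manual score 1 or -1, so both directions (some results past the limit were not filed as active); inactive means the rest, including fluorescent or raised-baseline compounds.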 These entries were drawn from the full list.
# Experiment: non-GIRK thallium flux modulation in mGlu8 cells, confirmation, counter-screen for GIRK activator project, cell-based, HEK-293 rmGlu8, no GIRK (AID 623868);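 further: extra codes mark interference with 3 for fluorescent and 4 for baseline rise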
# Conditions: thallium flux fluorescence, at 10 µM, actives lie on both sides
row,Structure (SMILES),manual score
1,CCN(c1ccc(C(O)(C(=O)OC)C(F)(F)F)cc1)S(=O)(=O)c1ccc(C)cc1 (stereo not given),0 (inactive)
2,Nc1c(C(=O)OC2CCCCC2)c2nc3ccccc3nc2n1CC1CCCO1 (stereo not given),-0.5 (inactive)
3,CCN(CC)CCNCC(=O)Nc1ccc(Cl)cc1C(=O)c1ccccc1,0 (inactive)
4,c1ccc2c(CNC3CCCCC3)c[nH]c2c1,0 (inactive)
5,N=c1sc2c(n1Cc1ccccc1)CCCC2,0 (inactive)
6,Cc1ccc2nc(N3CCC(C(=O)N4CCC5(CC4)OCCO5)CC3)sc2c1,0 (inactive)
7,CNC(=O)OCCc1nccn1C,0.5 (inactive)
8,Cc1ccc(OCC(=O)NCCN2CCN(C(=O)COc3ccc(C)cc3)CC2)cc1,0 (inactive)
9,COc1cc(-n2c(=S)[nH]c3ccccc3c2=O)c(Cl)cc1Cl,1 (active)
10,CC(C)Oc1cc(-n2c(=S)[nH]c3ccccc3c2=O)c(Cl)cc1Cl,1 (active)
11,CC(C)CCn1c(=O)c(C(=O)Nc2ccccc2S(N)(=O)=O)c(O)c2ccccc21,0 (inactive)
12,S=C1CN=C(c2ccccc2Cl)c2cc(Cl)ccc2N1,1 (active)
13,Cn1cccc1CNCCc1ccccc1,0 (inactive)
14,Cc1ccccc1C1=NCC(=S)Nc2ccc(Cl)cc21,1 (active)
15,C/C(=N\Nc1ccccc1)c1c(O)n(C)c(=O)n(C)c1=O,0 (inactive)
16,C=CCOC(=O)COc1cc(C)cc2oc(=O)c3c(c12)CCC3,-0.5 (inactive)
17,O=c1cc(C(F)(F)F)c2cc3c4c(c2o1)CCCN4CCC3,3 (inactive)
18,O=C(c1ccccc1)c1cn(CC(=O)N2CCOCC2)c2ccccc12,-0.5 (inactive)
19,O=C(Cc1ccccc1)N1CCN(C/C=C/c2ccccc2)CC1,0 (inactive)
20,S=C1CN=C(c2ccccc2)c2cc(Cl)ccc2N1,1 (active)
21,CCOC(=O)C(O)(c1ccc(N(CC)S(=O)(=O)c2ccc(C)cc2)cc1)C(F)(F)F (stereo not given),0 (inactive)
22,O=C(Nc1ccc(Cl)cc1)Nc1nccs1,0 (inactive)
23,Cc1nn(C)cc1/C=C1/CC2C3CC=C4CC(O)CCC4(C)C3CCC2(C)C1=O (stereo not given),0 (inactive)
24,CCCCn1c(C)c(C(=O)OCC)c2c(CN3CCOCC3)c(O)ccc21,0 (inactive)
25,Fc1ccc(NC2=NCCS2)cc1Cl,0 (inactive)
